Laboratory results from PubChem BioAssay AID652257 (The Scripps Research Institute Molecular Screening Center, 2013).
The campaign covered roughly 370,000 compounds. About 4,800 (1.3%) were called active.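 How the source made its calls: active means inhibition above about 21% made by adding two undisclosed values (limit read from the data); inactive means the rest.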 The list comes from a sample in which actives are over-represented; it also holds similar structures and randomly drawn compounds.

Biological target: Protein arginine N-methyltransferase 1 (Homo sapiens) (UniProt Q99873)
Assay: human PRMT1 activity-probe blockers – biochemical, fluorescence polarization, primary screen (AID 652257)
Conditions: recombinant PRMT1, activity-based probe fluorescence polarization; at 2.79 µM; stronger effect = higher value

Sequence of Protein arginine N-methyltransferase 1 (Homo sapiens) (Q99873 whole entry, looked up): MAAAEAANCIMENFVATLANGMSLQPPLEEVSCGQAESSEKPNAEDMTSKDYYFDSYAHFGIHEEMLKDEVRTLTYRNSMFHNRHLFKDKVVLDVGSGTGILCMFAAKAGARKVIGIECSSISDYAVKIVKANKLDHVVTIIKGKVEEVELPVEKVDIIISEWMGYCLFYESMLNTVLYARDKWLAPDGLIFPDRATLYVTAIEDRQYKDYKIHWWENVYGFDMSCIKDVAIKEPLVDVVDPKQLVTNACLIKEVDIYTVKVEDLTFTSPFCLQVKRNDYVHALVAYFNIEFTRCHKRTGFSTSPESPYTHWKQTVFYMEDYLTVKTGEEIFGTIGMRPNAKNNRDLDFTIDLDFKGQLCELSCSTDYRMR

inhibition, active:
CC(C)(C)c1nnc2sc(SCC(O)=C(C#N)c3nc4ccccc4[nH]3)nn2c1=O 21.6%
Cc1cccc(NC(=O)c2sc3nc(N4CCOCC4)c4c(c3c2N)CCCC4)c1 33%
CSc1ccc(C=Nn2c(-c3ccc(F)cc3)n[nH]c2=S)cc1 21.3%
CCN(CC)C(=O)c1sc2nc(-c3ccccc3)ccc2c1N 23.1%
Cc1ccn(C(CC(=O)c2ccc(Br)cc2)C(=O)O)n1 (stereo not drawn) 23.6%
CC1=C(C)CC2C(=O)N(c3cccc4ccccc34)C(=O)C2C1 (stereo not drawn) 42%
COC(=O)CNC(c1ccccc1Cl)c1cc(Br)ccc1NC(=O)CCN1CCOCC1 (stereo not drawn) 21.5%
O=c1/c(=C/c2ccc(CNS(=O)(=O)c3ccccc3)o2)sc2n1CCN=2 42.5%
O=C(c1cccnc1)N(c1cc2sc(=O)oc2c2ccccc12)S(=O)(=O)c1ccccc1 78.8%
CCOc1ccc(C(=O)CCN2CCOCC2)cc1 21.4%
Oc1c(C=Nc2cccc3nsnc23)ccc2ccccc12 27.2%
Cc1cc2nc(-c3ccco3)c(Cc3cccc(F)c3)n2c(C)c1Br 36.5%
COCCNC(=O)Nc1ccc2nc(-c3ccco3)c(-c3ccco3)nc2c1 88.9%
Nc1ccc2[nH]c(=S)sc2c1 28.3%
O=S(=O)(O)c1cc2onnc2c2ccccc12 40.6%
O=C(c1ccc[nH]c1=S)N1CCN(S(=O)(=O)c2ccc(Br)cc2Cl)CC1 31.8%
CN1C(=O)c2cccc3c(N)ccc(c23)C1=O 183%
Oc1c(C(c2ccco2)N2CCC3(CC2)OCCO3)sc2ncnn12 (stereo not drawn) 21.8%
CC(=NNC(=S)N1CCCCCC1)c1ccccn1 25.4%

inhibition, inactive:
COC(=O)C1=C[C@@H](C(=O)OC)[C@@H]2C3=C(C(=O)[C@]2(C)NC(=O)c2ccccc2)[C@H](C)n2c(=O)n(C)c(=O)n2[C@@H]3C1 1.61%
CCN1/C(=C\c2ccc3ccccc3[n+]2CC)Sc2cc(C)ccc21 -5.01%
C[C@H]1CN([C@@H](C)CO)S(=O)(=O)c2ccc(Br)cc2O[C@H]1CN(C)C(=O)c1cnccn1 -6.2%
COc1ccc([C@H]2N[C@]3(CCCN(CC4CCCCC4)C3=O)[C@H]3C(=O)N(C)C(=O)[C@@H]23)cc1 5.33%
CN(CCO)c1cccc2c1S(=O)(=O)N(Cc1cn(Cc3ccc(C(F)(F)F)cc3)nn1)Cc1ccccc1O2 4.68%
COc1ccc(C2CC(=O)n3c(nc4ccccc43)S2)cc1OC (stereo not drawn) 0.28%
Cc1nnc(SC(C(=O)Nc2cc(Cl)cc(Cl)c2)c2ccccc2)[nH]c1=O (stereo not drawn) 11.5%
COCCCNc1nc2c(-c3cccc(C)c3)nnn2c2ccc(Cl)cc12 1.2%
CCOC(=O)c1cnc(SCC(=O)Nc2ccccc2C(=O)OC)nc1N -1.74%
O=C(CSc1nc2ccccc2s1)N=Nc1c(O)[nH]c2ccccc12 2.56%
Cc1cccc(-c2nc3c(c(SCC(=O)N4CCOCC4)n2)CCCC3)c1 -2.28%
CSc1sc(C(=O)NC(=O)NCc2cccnc2)c(C)c1-c1ccon1 1.09%
CC1CCCCC1NC(=O)COC(=O)Cc1ccc(Br)cc1 (stereo not drawn) -4.22%
CCOC(=O)c1c(N=CN(C)C)c(C#N)c2n1CCCC2 -2.76%
CCOc1ccc2[nH]c(=O)c(CN(Cc3nnnn3CCc3ccccc3)CC3CCCO3)cc2c1 (stereo not drawn) -1.4%
Cc1cc(Br)cn2c(Cc3cccc(F)c3)c(-c3cccc(Br)c3)nc12 -2.69%
COCCN1C(=O)C(=O)/C(=C(/O)c2ccc(S(=O)(=O)N3CCOCC3)cc2)C1c1ccc(OC)c(OC)c1 (stereo not drawn) 4.25%
Clc1cccc2c1C1CC2CCN1Cc1ccccc1 (stereo not drawn) -1.44%
CSCCNC(=O)c1ccc2nc(Cc3ccccc3F)oc2c1 3.93%
O=C1CCN(CCCc2ccccc2)CCN1CCO -6.27%
Cc1cccc(NC(=O)CSc2nnc(NC(=O)CN3CCOCC3)s2)c1 0.98%
Cn1c(=O)c([N+](=O)[O-])c(Oc2ccccc2)c2ccccc21 5.71%
Nc1nc(NC(=O)/C=C/c2ccc(F)cc2)nn1-c1ccccc1 -3.14%
COc1ccc(C2CC=C(C(=O)O)C(c3ccccc3F)N2S(=O)(=O)c2ccc(C)cc2)cc1OC (stereo not drawn) -1.02%
COC(=O)c1cc(NS(=O)(=O)c2ccc3c(c2)c(=O)n(C)c(=O)n3C)cc(C(=O)OC)c1 3.19%
CCOC(=O)[C@@]12CCC3=C1N(CCC3)C(=O)[C@H](CC(=O)N1CCN(C(=O)c3ccco3)CC1)C2 -2.33%
CCCC1CCC2(CCCN2CCOC(=O)NCc2ccccc2)CC1 (stereo not drawn) 5.29%
CC(=O)Oc1ccc(N(C(C)=O)S(=O)(=O)c2ccc3ccccc3c2)cc1Br -3.71%
C=CCN1C(=O)[C@@H](CC(=O)NCCCOCCCC)[C@]2(C(=O)OCC)CCCCC/C=C/12 2.37%
COC(=O)c1cc(S(=O)(=O)N2CCN(c3ccccc3C)CC2)cn1C -0.8%
COC(=O)C[C@@H]1CC[C@H]2[C@@H](COc3ccc(NS(=O)(=O)CC(F)(F)F)cc3C(=O)N2C)O1 4.04%
CCOC(=O)[C@]12CCCCC/C=C\1N(Cc1ccc(OC)cc1)C(=O)[C@H]2CC(=O)N1CCOCC1 0.54%
O=C(Nc1cccc(Cl)c1)c1cc(S(=O)(=O)N2CCCCC2)c[nH]1 3.07%
CN1[C@H](Cc2ccccc2)COc2cccc(N3CCSCC3)c2S1(=O)=O 6.45%
Cc1ccc(S(=O)(=O)CCC(=O)OCC(=O)N(C)C2CCS(=O)(=O)C2)cc1 (stereo not drawn) 1.31%
COc1ccc(OCC(=O)OCCN(C)C)cc1 -3.78%
O=S1(=O)c2c(NCc3ccco3)cccc2Oc2ccccc2CN1Cc1cn(Cc2cccc(C(F)(F)F)c2)nn1 0.88%
CC1(C)CC(CNCCC(c2ccc(F)cc2)c2ccco2)CCO1 (stereo not drawn) -2.86%
CCn1c(C)c(C)c2cc(C(=O)N3CCN(c4cccc(C)c4C)CC3)ccc21 2.44%
CCCCNC(=O)C[C@H]1C[C@@]2(C(=O)OC)C(=C[C@H](COCc3ccccc3)O[C@@H]2C)N(Cc2ccc(Cl)cc2Cl)C1=O -3.14%
O=c1[nH]c2ccccc2s1 5.51%
CCC(NC(=O)C1C2C=CC3(CN(Cc4ccccc4)C(=O)C13)O2)c1ccccc1 (stereo not drawn) 2.19%
C[C@H]1CCC/C=C/C(=O)c2c(O)cc(O)cc2CC(=O)O1 7.7%
C[C@H](C(=O)N(C)c1ccccc1)[C@@H](O)c1ccc(Cl)cc1 -4.72%
Cc1nc(CNc2ncnc3ccc(-c4ccc5c(c4)OCO5)cc23)cs1 6.73%
O=C(c1ncn2c1c(=O)[nH]c1ccccc12)N1CCc2ccccc2C1 -1.56%
COc1ccc(C)cc1NC(=S)Nc1ccccc1SC 1.24%
CC(C)CNc1cccc2c1S(=O)(=O)N(Cc1cn(Cc3ccc(Cl)cc3)nn1)Cc1ccccc1O2 -5.99%
O=C(OCC#CCSc1nnc(-c2ccco2)o1)c1ccc(F)cc1 -2.56%
CCOc1ccc(N(CC(=O)Nc2c(C)n(C)n(-c3ccccc3)c2=O)S(=O)(=O)c2ccc(Cl)s2)cc1 -5.48%
CCOC(=O)[C@]12CCCC=C1N(Cc1ccc(OC)cc1)C(=O)[C@@H]2CC(=O)NCc1cccs1 7.82%
O=C(NC1CCC1)c1ccc(C#Cc2cccc(F)c2)c[n+]1[O-] -4.9%
Clc1ccc(-n2c(SC/C=C/c3ccccc3)nnc2-c2ccco2)cc1 2.59%
CC1=CC(C)(C)Nc2ccc(OC(=O)CN3C(=O)C4CCCCC4C3=O)cc21 (stereo not drawn) 0.85%
O=S1(=O)c2ccc(N3CCN(Cc4ccccc4F)CC3)cc2Oc2ccccc2CN1Cc1cn(Cc2ccc(Cl)cc2)nn1 -3.79%
COc1ccccc1Oc1ccc(N/C=C2/CCCC2=O)cc1 -1.7%
COc1ccc(/C=C2\CC3(OC(C)=O)CCCN2C3)cc1 (stereo not drawn) 1.73%
Clc1ccc(Nc2ccc3ccccc3n2)cc1 -3.42%
Cc1c[nH]c2cccc(-c3ccc(Cl)cc3)c12 -0.29%
O=C(NCCC1=CCCCC1)C1CCN(S(=O)(=O)c2ccc(Cl)s2)CC1 2.95%
CCCCOCCCNC(=O)C[C@H]1C[C@@]2(C(=O)OC)C(=C[C@H](COCc3ccccc3)O[C@@H]2C)N(Cc2cccc3ccccc23)C1=O -1.04%
O=C1CCC2(CCC(c3ccc(Cl)cc3)CC2)N1CCO (stereo not drawn) -4.08%
COc1ccccc1-c1c(C#N)c(N)nc2c1CCC2 -2.76%
CCOc1ccc(-n2c(SCC(=O)Nc3cc(C)c(NC(=O)c4ccccc4)cc3OC)nnc2-c2cccc(Cl)c2)cc1 7.2%
C/C(CC(=O)N1CCN(C=O)CC1)=N\NC(=O)c1ccc(Br)cc1 2.11%
CN(C)c1ccc(CNC(=O)CN2C(=O)COc3ccc(S(=O)(=O)N4CCCC4)cc32)cc1 -4.13%
O=C(CNS(=O)(=O)c1ccccc1F)N1CCN(c2ccccn2)CC1 2.96%
CC(C)CCC(=O)Nc1cc(S(=O)(=O)N2CCOCC2)ccc1N1CCCC1 -0.42%
CCc1ccc(N(C(=O)c2csnn2)C(C(=O)NC2CCCCC2)c2ccncc2)cc1 (stereo not drawn) 0.98%
